Values joined by “and” are separate entries in the source; they are usually repeats but may differ in a detail not shown here. Equal entries are not always repeated. In all, about 5,500 compounds went through this assay and about 2,000 (36%) were called active. Not shown: some 18% with an inconclusive outcome. Rule as the data show it: active = normalized growth mostly below about 0.91 (no sharp cut-off); inconclusive = no clear call, values can overlap the other calls; inactive = mostly above about 0.92. The list shows a part of the results.
Test: chemical genetic growth profiling, strain panel (AID 1159580);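 also: tested at 20 µM; growth read once vehicle control cultures reached saturation at 30 °C; 1 = growth at the plate median or of vehicle wells; lower values mean less growth of the strain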
Settings: S. cerevisiae deletion strains, growth OD

Measured: normalized growth

C=C1C(C2(C)C=CC(=O)C(C)(C)C2CC(=O)OC)CC[C@@]2(C)[C@H](c3ccoc3)OC(=O)C3OC132 (stereo not given in full)
inactive: locus YAL021C, strain ccr4, hits give low values 1.02 | locus YAL026C, strain drs2, hits give low values 0.97 | locus YAL030W, strain snc1, hits give low values 0.996 | locus YBL061C, strain skt5, hits give low values 0.988 | locus YBR009C, strain hhf1, hits give low values 1 | locus YBR021W, strain FUR4, hits give low values 1.03 | locus YBR023C, strain chs3, hits give low values 1 | locus YBR171W, strain sec66, hits give low values 0.954 | locus YBR229C, strain ROT2, hits give low values 0.957 | locus YBR231C, strain swc5, hits give low values 0.976 | locus YBR279W, strain paf1, hits give low values 0.999 | locus YCL011C, strain gbp2, hits give low values 1 | locus YCL016C, strain dcc1, hits give low values 1.03 | locus YCL029C, strain bik1, hits give low values 0.977 | locus YCL061C, strain MRC1, hits give low values 0.997 | locus YCL069W, strain vba3, hits give low values 0.986 | locus YCR088W, strain abp1, hits give low values 0.991 | locus YDL005C, strain med2, hits give low values 0.997 | locus YDL035C, strain GPR1, hits give low values 0.978 | locus YDL040C, strain nat1, hits give low values 0.992 | locus YDL074C, strain BRE1, hits give low values 0.969 | locus YDL101C, strain DUN1, hits give low values 0.987 | locus YDL185W, strain tfp1, hits give low values 0.956 | locus YDL192W, strain arf1, hits give low values 0.985 | locus YDR001C, strain nth1, hits give low values 0.992 | locus YDR069C, strain doa4, hits give low values 0.966 | locus YDR101C, strain arx1, hits give low values 0.97 | locus YDR137W, strain rgp1, hits give low values 0.976 | locus YDR159W, strain sac3, hits give low values 0.962 | locus YDR162C, strain NBP2, hits give low values 0.982 | locus YDR195W, strain ref2 0.976 | locus YDR297W, strain sur2, hits give low values 0.996 | locus YDR318W, strain mcm21, hits give low values 0.99 | locus YDR334W, strain swr1, hits give low values 0.966 | locus YDR335W, strain msn5, hits give low values 1 | locus YDR388W, hits give low values 0.977 | locus YDR392W, strain spt3, hits give low values 0.942 | locus YDR502C, strain sam2, hits give low values 0.979 | locus YEL003W, strain gim4, hits give low values 0.983 | locus YEL037C, strain rad23, hits give low values 0.989 | locus YEL061C, strain CIN8 (second series), hits give low values 0.982 | locus YEL061C, strain CIN8, hits give low values 0.995 | locus YER015W, strain faa2, hits give low values 0.996 | locus YER016W, strain bim1, hits give low values 0.989 | locus YER110C, hits give low values 0.981 | locus YER111C, strain swi4, hits give low values 0.972 | locus YER155C, strain BEM2 (second series), hits give low values 1.01 | locus YER155C, strain BEM2, hits give low values 0.995 | locus YER167W, strain BCK2, hits give low values 0.985 | locus YFR010W, strain ubp6, hits give low values 0.971 | locus YGL078C, strain dbp3, hits give low values 0.978 | locus YGL086W, strain mad1, hits give low values 1.01 | locus YGL167C, strain pmr1, hits give low values 0.989 | locus YGL173C, strain kem1, hits give low values 0.968 | locus YGL227W, strain vid30, hits give low values 0.999 | locus YGL240W, strain doc1, hits give low values 0.999 | locus YGL248W, strain PDE1, hits give low values 0.995 | locus YGR135W, strain pre9, hits give low values 1.02 | locus YGR229C, strain SMI1, hits give low values 0.998 | locus YGR252W, strain gcn5, hits give low values 0.984 | locus YHR013C, strain ard1, hits give low values 0.993 | locus YHR027C, strain rpn1, hits give low values 0.972 | locus YHR030C, strain SLT2, hits give low values 0.991 and 0.976 | locus YHR079C, strain IRE1 (second series), hits give low values 0.975 | locus YHR079C, strain IRE1, hits give low values 0.978 | locus YHR094C, strain hxt1, hits give low values 0.976 | locus YHR129C, strain ARP1, hits give low values 0.992 | locus YHR142W, strain chs7, hits give low values 1.02 | locus YHR200W, strain rpn10, hits give low values 0.968 | locus YIL066C, strain RNR3, hits give low values 0.974 | locus YIL073C, strain SPO22, hits give low values 0.994 | locus YIL125W, strain kgd1, hits give low values 0.978 | locus YIR030C, strain dcg1, hits give low values 0.977 | locus YJL092W, strain hpr5, hits give low values 0.973 | locus YJL095W, strain BCK1 (second series), hits give low values 0.979 | locus YJL095W, strain BCK1, hits give low values 1 and 0.987 | locus YJL115W, strain asf1, hits give low values 0.98 | locus YJL129C, strain trk1, hits give low values 0.961 | locus YJL134W, strain LCB3, hits give low values 0.983 | locus YJL154C, strain vps35, hits give low values 1.01 | locus YJL164C, strain tpk1, hits give low values 1.03 | locus YJL166W, strain qcr8, hits give low values 1 | locus YJL168C, strain set2, hits give low values 0.994 | locus YJL187C, strain SWE1 (second series), hits give low values 0.989 | locus YJR066W, strain TOR1, hits give low values 0.932 | locus YJR075W, strain HOC1, hits give low values 0.98 | locus YKL009W, strain mrt4, hits give low values 0.986 | locus YKL068W, hits give low values 0.989 | locus YKL085W, strain MDH1 (second series), hits give low values 1 | locus YKL085W, strain MDH1, hits give low values 1 | locus YKL160W, strain elf1, hits give low values 1.05 | locus YKR001C, strain vps1, hits give low values 0.992 | locus YKR026C, strain gcn3, hits give low values 0.981 | locus YKR091W, strain srl3, hits give low values 0.996 | locus YLL001W, strain dnm1, hits give low values 0.967 | locus YLL026W, hits give low values 0.984 | locus YLL041C, strain sdh2, hits give low values 0.975 | locus YLR027C, strain aat2, hits give low values 0.978 | locus YLR039C, strain RIC1, hits give low values 0.92 | locus YLR058C, strain SHM2, hits give low values 0.979 | locus YLR102C, strain apc9, hits give low values 0.983 | locus YLR113W, strain HOG1, hits give low values 0.991 | locus YLR221C, strain rsa3, hits give low values 0.978 | locus YLR258W, strain gsy2, hits give low values 1.02 | locus YLR262C, strain YPT6 (second series), hits give low values 0.983 | locus YLR262C, strain YPT6, hits give low values 0.933 | locus YLR268W, strain sec22, hits give low values 0.959 | locus YLR320W, strain mms22, hits give low values 1 | locus YLR342W, strain FKS1, hits give low values 0.993 | locus YLR357W, strain rsc2, hits give low values 0.978 | locus YLR370C, strain arc18, hits give low values 0.963 | locus YLR371W, strain rom2, hits give low values 0.972 | locus YLR384C, strain iki3, hits give low values 1 | locus YLR418C, strain cdc73, hits give low values 0.994 | locus YML016C, strain PPZ1, hits give low values 0.978 | locus YML032C, strain rad52, hits give low values 0.965 | locus YML120C, strain ndi1, hits give low values 1.02 | locus YML124C, strain tub3, hits give low values 0.988 | locus YMR058W, strain fet3, hits give low values 0.994 | locus YMR078C, strain ctf18, hits give low values 0.961 | locus YMR125W, strain sto1, hits give low values 0.992 | locus YMR129W, hits give low values 0.99 | locus YMR205C, strain PFK2, hits give low values 1 | locus YMR223W, strain ubp8, hits give low values 0.993 | locus YMR231W, strain pep5, hits give low values 0.973 | locus YMR263W, strain SAP30, hits give low values 0.972 | locus YMR307W, strain GAS1, hits give low values 1.16 | locus YNL067W, strain RPL9B, hits give low values 0.992 | locus YNL071W, strain lat1, hits give low values 0.999 | locus YNL153C, strain GIM3, hits give low values 0.982 | locus YNL183C, strain NPR1, hits give low values 0.968 | locus YNL209W, strain ssb2, hits give low values 1 | locus YNL233W, strain BNI4, hits give low values 1.02 | locus YNL248C, strain rpa49, hits give low values 0.938 | locus YNL250W, strain rad50, hits give low values 0.972 | locus YNL271C, strain bni1, hits give low values 0.976 | locus YNL298W, strain CLA4, hits give low values 0.976 | locus YNL307C, strain MCK1, hits give low values 0.982 | locus YNL322C, strain KRE1 (second series), hits give low values 0.992 | locus YNR049C, strain mso1, hits give low values 0.988 | locus YNR052C, strain pop2, hits give low values 0.984 | locus YOL012C, strain htz1 1.19 | locus YOL147C, strain pex11, hits give low values 0.979 | locus YOR001W, strain rrp6, hits give low values 0.936 | locus YOR061W, strain CKA2, hits give low values 0.956 | locus YOR069W, strain VPS5, hits give low values 0.994 | locus YOR070C, strain gyp1, hits give low values 0.993 | locus YOR080W, strain dia2, hits give low values 0.976 | locus YOR083W, strain WHI5, hits give low values 1.06 | locus YOR106W, strain vam3, hits give low values 1.06 | locus YOR136W, strain idh2, hits give low values 0.976 | locus YOR144C, strain elg1, hits give low values 0.98 | locus YOR184W, strain ser1, hits give low values 0.953 | locus YOR231W, strain MKK1, hits give low values 0.996 | locus YOR265W, strain rbl2, hits give low values 0.991 | locus YOR270C, strain vph1, hits give low values 0.87 | locus YOR290C, strain snf2, hits give low values 1.05 | locus YOR316C, strain cot1, hits give low values 0.981 | locus YPL051W, strain arl3, hits give low values 0.959 | locus YPL078C, strain atp4, hits give low values 1.05 | locus YPL106C, strain sse1, hits give low values 1.04 | locus YPL240C, strain hsp82, hits give low values 0.976 | locus YPL241C, strain CIN2, hits give low values 0.986 | locus YPL256C, strain CLN2, hits give low values 0.995 | locus YPR119W, strain clb2, hits give low values 0.98 | locus YPR141C, strain kar3, hits give low values 0.985 | locus YPR163C, strain tif3, hits give low values 0.983 | locus YPR167C, strain met16, hits give low values 0.983 | strain wtn01, hits give low values 0.956
active: locus YGL253W, strain hxk2, hits give low values 0.91

Reference: PubChem BioAssay AID1159580 (chemical genetic matrix, 2015)
